# Bioassay records: PubChem BioAssay, Johns Hopkins Ion Channel Center
# Hits are enriched below; roughly 1.6% of the tested compounds scored in any of these assays.
# KCNQ2 enhance – potentiators of rat KCNQ2 potassium channel; CHO-K1 KCNQ2, FluxOR thallium flux fluorescence; stronger effect = higher value; B-score at 10 µM; actives 0.54% (n = 310,000);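 active = fluorescence ratio B-score at least 3 SD of library B-scores, with initial fluorescence B-score within 3 of them, cut at about 5.3 in these data; same plate scores as AID 2156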;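 note: B-score of peak minus minimum over baseline fluorescence ratio after K+ and Tl+ stimulus; positive B-score means potentiation of KCNQ2 with more thallium influx and brighter signal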
# Target sequence (O88943 whole entry, looked up): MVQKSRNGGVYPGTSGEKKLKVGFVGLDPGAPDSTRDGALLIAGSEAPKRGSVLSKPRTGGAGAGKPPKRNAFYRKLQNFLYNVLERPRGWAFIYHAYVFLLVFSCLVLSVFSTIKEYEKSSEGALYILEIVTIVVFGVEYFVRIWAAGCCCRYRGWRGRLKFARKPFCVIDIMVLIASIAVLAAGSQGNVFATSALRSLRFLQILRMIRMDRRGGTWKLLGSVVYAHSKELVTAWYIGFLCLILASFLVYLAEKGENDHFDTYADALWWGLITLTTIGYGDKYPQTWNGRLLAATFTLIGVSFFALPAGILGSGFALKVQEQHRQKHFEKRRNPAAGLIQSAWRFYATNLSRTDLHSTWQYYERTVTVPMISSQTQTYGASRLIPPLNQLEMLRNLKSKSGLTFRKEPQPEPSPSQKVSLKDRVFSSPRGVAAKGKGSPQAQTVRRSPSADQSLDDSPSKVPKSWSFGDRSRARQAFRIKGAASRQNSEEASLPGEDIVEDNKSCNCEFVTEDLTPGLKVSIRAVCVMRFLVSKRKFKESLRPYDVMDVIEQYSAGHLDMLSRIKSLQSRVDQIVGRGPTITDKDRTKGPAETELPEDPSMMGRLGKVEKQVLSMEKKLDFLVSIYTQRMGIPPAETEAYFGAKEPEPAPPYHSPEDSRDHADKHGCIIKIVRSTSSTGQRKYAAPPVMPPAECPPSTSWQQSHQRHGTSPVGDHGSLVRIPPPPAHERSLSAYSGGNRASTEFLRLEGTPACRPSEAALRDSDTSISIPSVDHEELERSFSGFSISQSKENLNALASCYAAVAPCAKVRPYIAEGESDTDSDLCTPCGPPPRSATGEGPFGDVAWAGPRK
# KCNQ2 block – inhibitors of rat KCNQ2 potassium channel; O88943; CHO-K1 KCNQ2, FluxOR thallium flux, 20 min; stronger effect = lower value; B-score at 10 µM; actives 1.1% (n = 310,000); AID 2156;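 active = fluorescence ratio B-score at most minus 3 library SDs, with starting brightness B-score within 2 library SDs, cut at about -5.5 in these data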
# Starred values were filed as active, the others as inactive; i = inactive; / = no result given.
SMILES,KCNQ2 enhance,KCNQ2 block
CCOc1ccc(S(=O)(=O)NCCCn2ccnc2)cc1,/,i
O=c1c2ccccc2nc(-c2ccccc2Cl)n1O,/,i
CCC1(C)Cc2ccccc2-c2c1c(=O)n(Cc1ccccc1)c1nnnn21 (centres undefined),-6.2,-6.2*
Cc1cc2cc(CNC(=S)NC3CCCCC3)ccc2n1C,1.1,i
O=C(NC(=S)Nc1ccc(CN2CCCCC2)cc1)c1cccc(OCc2ccccc2)c1,-6,-6*
O=C(CN1CCCc2ccccc21)NCc1ccc2c(c1)OCO2,/,i
Cc1cc(-c2n[nH]c(=S)n2/N=C/C(Cl)=C/c2ccccc2)n[nH]1,/,i
COc1ccc(/C=N/n2c(-c3ccccc3)n[nH]c2=S)cc1,/,i
CN1CCN(c2c(/C=N/O)c3ccccc3n2C)CC1,1.7,i
Cc1cc(C(=O)CSc2nc3ccc(Cl)cc3[nH]2)c(C)n1Cc1ccco1,/,i
C=C(C)C1CCC(C)=C1COC(=O)Nc1ccccc1 (centres undefined),-5.9,-5.9*
O=C(C1=C[C@@H](c2csc3ccccc23)C[C@@H](OCc2ccc(CO)cc2)O1)N1CCN(Cc2ccccc2)CC1,-6.2,-6.2*
C=CCn1c(SCc2ccc(F)cc2)nnc1-c1sc2nc(C)cc(C)c2c1N,/,i
O=C(NCc1ccco1)c1ccc(C(F)(F)F)cc1,1,i
O=C(NCCC1CCCCN1S(=O)(=O)c1ccc(Cl)cc1)C(=O)NCc1cccnc1 (centres undefined),/,i
c1ccc(-c2cn(-c3ccccc3)c3ncnc(NCCCN4CCOCC4)c23)cc1,-5.6,-5.6*
Cc1ccc(S(=O)(=O)N(C)c2ccc(C(=O)NCC(c3cccs3)N3CCOCC3)cc2)cc1 (centres undefined),/,i
O=C(C1=C[C@@H](c2ccc(Br)cc2)C[C@@H](OCc2ccc(CO)cc2)O1)N1CCN(Cc2ccc3c(c2)OCO3)CC1,-6.3,-6.3*
O=C(O)C1CSC2(c3ccc(Br)cc3)CCC(=O)N12 (centres undefined),/,i
O=C(NC(=S)Nc1ccccc1Cl)c1cncc(Br)c1,0.53,i
Cc1oc2c(c1C(=O)c1ccccc1)C(=O)C(=O)c1ccccc1-2,-7.2,-7.2*
COc1cccc(C(=O)Nc2cccc3ccccc23)c1OC,-6.2,-6.2*
Cc1cccc(NC(=O)CNC(=O)c2ccc(-n3cncn3)c([N+](=O)[O-])c2)c1C,0.52,i
CCCN(CCC)C(=O)Cn1c(=O)c2ccccc2n2c(=S)sc(-c3ccccc3C)c12,-6.8,-6.8*
Cc1cccc(C)c1NC(=O)C1CCN(S(C)(=O)=O)CC1,0.23,i
SMILES,KCNQ2 enhance,KCNQ2 block
Cc1ccc(C(NC(=O)NC(C)c2ccccc2)C(Cl)(Cl)Cl)cc1F (centres undefined),17*,i
O=C(OCC(=O)N1CCN(C(=O)c2ccco2)CC1)c1cc(-c2ccccc2)nc2ccccc12,/,i
O=C(Nc1ccc(Br)cc1)c1ccc(-n2cnnn2)cc1,0.26,i
CCCCn1c(N)c(N(CC(C)C)C(=O)C2CCN(S(=O)(=O)c3ccc(C)cc3)CC2)c(=O)[nH]c1=O,2.1,i
O=C(NN1C(=O)/C(=C/c2cccc(O)c2)SC1=S)c1ccccc1O,-8.3,-8.3*
COC(=O)Cc1ccc(N(Cc2ccccc2F)S(=O)(=O)c2ccc(C)cc2)cc1,-6.6,-6.6*
Cc1c(Cl)cccc1NC(=O)CSC(N)=O,4.6,i
O=C(N/N=C/c1ccc(OC(=O)c2cccs2)cc1)c1ccccn1,0.3,i
Cc1cc(Cl)ccc1OC(C)C(=O)N1CCCN(C(=O)C(C)Oc2ccc(Cl)cc2C)CC1 (centres undefined),-6.2,-6.2*
COC(=O)c1cc(=O)n(Cc2ccco2)c(=Nc2ccc(F)cc2)s1,-6,-6*
CC(C)(C)c1ccc(C(=O)CC(=O)c2cc(Cl)ccc2O)cc1,1.6,i
COc1ccc(OC)c(C(C)NC(=O)C23CC4CC(CC(C4)C2)C3)c1 (centres undefined),4.8,i
CCCCN=C(Nc1ccc(Cl)cc1)c1cccnc1,1.5,i
O=C(Nc1ccc(F)c(F)c1)C1CCN(S(=O)(=O)c2cccc3nonc23)CC1,0.36,i
COc1ccc(NC(=O)CN(C)C(=O)c2cc(-c3ccc(OC)cc3)nc3ccccc23)cc1,0.28,i
CCOc1ccc(C(=O)N2CCCC2)cc1,0.53,i
CCc1cccc(NC2c3ccccc3C(=O)N2c2ccc(C)cn2)c1 (centres undefined),-7.5,-7.5*
CN(CC(=O)Nc1cccc(S(=O)(=O)N2CCOCC2)c1)CC(=O)Nc1ccc(Cl)c(C(F)(F)F)c1,0.03,i
O=C(Cc1cccc2ccccc12)Nc1ccc(O)cc1C(=O)O,/,i
COc1ccccc1P(=O)(c1ccccc1)c1ccc([N+](=O)[O-])cc1 (centres undefined),/,i
O=C(c1cc(-c2ccccc2)nc2ccccc12)N1CCCC1,0.04,i
Cc1cc(-c2n[nH]c(=S)n2-c2ccc(F)cc2)nn1C,-6.3,-6.3*
CCOc1ccc(-c2c(C(=O)N/N=C/c3cccc(Br)c3)nnn2-c2nonc2N)cc1,/,i
COC(=O)c1cc(NC(=O)c2cccc(C(F)(F)F)c2)c(=O)oc1C,/,i
CCc1cccc(CC)c1NC(=O)c1ccccc1CCc1ccccc1,-6.1,-6.1*
SMILES,KCNQ2 enhance,KCNQ2 block
CN(C(=O)COn1nnc2ccc(S(=O)(=O)N3CCOCC3)cc21)c1ccccc1,0.23,i
COc1cc2c(cc1OC)CN(C(=O)c1oc3ccccc3c1C)CC2,/,i
CCCC(=O)Nc1ccccc1Sc1ncnc2scc(-c3ccccc3)c12,/,i
CC(C)OC(=O)/C(=C/c1ccc2c(c1)c1ccccc1n2C)NC(=O)c1ccccc1,/,i
O=C(O)c1cc(S(=O)(=O)Nc2ccccc2Cc2ccccc2)ccc1Cl,-8.1,-8.1*
CCOc1ccc(C(=O)Nc2cc(C)on2)cc1OCC,0.02,i
Cc1ccc(C2(c3ccc(C)cc3)CC2C(=O)NC(C)C)cc1 (centres undefined),/,i
COc1ccc(Br)cc1/C(C)=N/NC1=NCCN1,0.2,i
CCOP(=O)(OCC)c1nc(-c2cccc3ccccc23)oc1N1CCCCC1,-6.1,-6.1*
CN(CC(=O)Nc1ccc2c(c1)OCO2)S(=O)(=O)c1cccs1,0.81,i
CC(C)CC(=O)/C=C/n1c(=S)oc2ccccc21,0.78,i
CC(C)c1ccc(OCC(=O)Nc2c3c(nn2C(C)(C)C)CS(=O)(=O)C3)cc1,0.91,i
NC(=O)c1cc(S(=O)(=O)N2CCN(c3ccc([N+](=O)[O-])cc3)CC2)cs1,/,i
Cc1ccccc1-c1cc(C(=O)N2CCCC2)c2ccccc2n1,0.36,i
CCOC(=O)c1ccccc1NC(=O)c1cn(-c2ccc(C)c(C)c2)c(=O)c2ccccc12,-6.4,-6.4*
Fc1ccc(-c2csc(=S)[nH]2)cc1,11*,i
O=C(Cn1c(=O)n(Cc2ccc3c(c2)OCO3)c(=O)c2ccccc21)N1CCCc2ccccc21,/,i
O=C(NCc1cccnc1)/C(=C/c1ccc(-c2ccc(Cl)cc2)o1)S(=O)(=O)c1ccccc1,-6.2,-6.2*
CC12CCC(=O)N1C(C(=O)N1CCN(S(=O)(=O)c3ccc(F)c(F)c3)CC1)CS2 (centres undefined),0.05,i
COC(=O)c1ccccc1NC(=O)c1ccc(COc2cccc3ccccc23)o1,-6.5,-6.5*
O=C(Nc1ccc(C(=O)N2CCN(c3ccccc3)CC2)cc1)C1=CSCCO1,1.1,i
